Experimental findings from PubChem BioAssay (NCATS) are described below.

Records with an inconclusive call do not appear. Calls of active or inactive are those of the source. Calls follow the shape of the dose curve; as a rule, active = well fitted cell-killing curve with a large enough effect; inconclusive = small, poorly fitted or top-dose-only effect, or effect the other way; inactive = no such curve, though single readings can be large or run the other way.
Potency is read from the fitted curve at half-maximal effect.

This assay is described as follows: Viability qHTS for spleen associated tyrosine kinase inhibitor (SYKi) drug resistant MV4-11 cells (AID 1963824). Also: nearly all actives have a fitted effect of over 35% in size. Particulars: SYKi-resistant MV4-11 viability, CellTiter-Glo, 72 h; series mostly up to 45 µM; viability, % of control: at the top concentration. The method in brief:
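SYK inhibitor-resistant MV4-11 AML cells, 500 per well, added to predispensed compounds and incubated 72 hr at 37 C, 5% CO2. Viability measured by CellTiter-Glo luminescence after 10 min at room temperature.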
In the case of `C=C1C(=O)OC2C1C(O)CC1(C)C(O)CCC(C=O)C21` (stereo unspecified), the Potency was 16.4 µM (active).
Take `CS(=O)(=O)Nc1ccc2oc3c(OC(F)F)ccc(C(=O)Nc4c(Cl)cncc4Cl)c3c2c1`: the Potency is 23.1 µM (active).
On the same count and under the same terms, the same measure for `COc1cccc(CNC(=O)Nc2nc(-c3ccncc3)cs2)c1`: 18.4 µM (active); for `Cc1cc(Nc2nc(-c3ccccc3)nc3ccccc23)n[nH]1`: 0.366 µM (active).
Take `CO[C@H]1/C=C/O[C@@]2(C)Oc3c(C)c(O)c4c(O)c(c5c(nc6cc(C)ccn65)c4c3C2=O)NC(=O)/C(C)=C\C=C\[C@H](C)[C@H](O)[C@@H](C)[C@@H](O)[C@@H](C)[C@H](OC(C)=O)[C@@H]1C`: the Potency was 14.8 µM (active).
Still for that read-out and setting: the same measure for `Cc1cccc(N(C)C(=S)Oc2ccc3c(c2)CCC3)c1`: 18.4 µM (active).
On to `C[C@@H]1O[C@@H](O[C@H]2[C@@H]3C=CO[C@@H](O[C@@H]4O[C@H](CO)[C@@H](O)[C@H](O)[C@H]4O)[C@@H]3[C@@]3(CO)O[C@@H]23)[C@H](O)[C@H](OC(=O)/C=C/c2ccc(O)cc2)[C@H]1OC(=O)/C=C/c1ccc(O)cc1`, for which the “viability, % of control” value is 93.7% [at 17.3 µM] (inactive).
On to `CC(C)C[C@H](CC(=O)NO)C(=O)N[C@H](C(=O)N[C@@H](C)C(=O)NCCN)C(C)(C)C`, for which the viability, % of control was 90.6% [at 9.25 µM] (inactive).
The same measure, in the same setting: the same measure for `CC(=O)OC1C(C)C2C(OC3OC(CO)C(O)C(O)C3O)OC=C(C(=O)O)C2C1OC(=O)c1ccccc1` (stereo unspecified): 110% [at 17.3 µM] (inactive).
In the case of `C[C@]12C=C[C@@]3(CCC4[C@](C)(CO)CCC[C@@]4(C)C3CC1)C2` (stereo partly specified), the Potency was 9.2 µM (active).
On the same count and under the same terms, the same measure for `Cc1cc(N)c2ccccc2[n+]1CCCCCCCCCC[n+]1c(C)cc(N)c2ccccc21`: 0.58 µM (active).
